First the molecules themselves.
T1: UNK ZnF1-6 (called full-length) (human, UniProt Q9C0B0 30-357)
T1 sequence: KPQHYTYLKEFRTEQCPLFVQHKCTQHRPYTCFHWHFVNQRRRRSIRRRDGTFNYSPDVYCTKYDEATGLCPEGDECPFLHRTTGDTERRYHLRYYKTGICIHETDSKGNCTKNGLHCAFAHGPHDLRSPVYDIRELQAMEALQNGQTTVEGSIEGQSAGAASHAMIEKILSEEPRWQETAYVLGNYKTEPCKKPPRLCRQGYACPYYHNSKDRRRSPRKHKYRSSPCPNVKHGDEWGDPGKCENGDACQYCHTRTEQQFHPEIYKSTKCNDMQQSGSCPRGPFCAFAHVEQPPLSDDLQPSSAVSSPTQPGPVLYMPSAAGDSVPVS

B1: chr12:64128047:64128160:+|CDS|ENSG00000196935|unk|FALSE|unique (ssRNA)
RNA: GGGAGUUCUACAGUCCGACGAUCGGCAGCCUGACCAACAUCAGCCGGCACGACUCCCUCAAGAAGAUCGACAGCCCUCCCAUUAGAAGGUCCACGUCAUCAGGGCAAUACACGGGCUUCAAUGACCACAAGCCACUGGACCCACAACAGAGGAUUGAGCAUCA
B2: chr11:30010719:30012678:-|CDS|ENSG00000182255|control|control|control (ssRNA)
RNA: GGGAGUUCUACAGUCCGACGAUCUUUGCUCAAGAAAUUUCGGAGCUCUACUUCUUCUUCCCUGGGGGACAAGUCAGAGUAUCUAGAGAUGGAAGAAGGAGUUAAGGAAUCUCUGUGUGCAAAGGAGGAGAAGUGUCAGGGAAACAACAGAGGAUUGAGCAUCA
B3: chr11:101473508:101473773:-|CDS|ENSG00000137672|control|control|control (ssRNA)
RNA: GGGAGUUCUACAGUCCGACGAUCUCCUCAAAUAAUAUCUGAAGGUCUUUAUGCAAUUGCUGUAGUUUUAAGUUUCUCUAGGAUAGCUUAUAUUUUACCAGCAAAUGAAAGCUUUGGACCUCUGCAGAUAUCACUUGGAAGAACCAACAGAGGAUUGAGCAUCA
B4: ENSG00000092201:stop:overlap|stop_codon|ENSG00000092201|stop_codon|NA|stop_codon (ssRNA)
RNA: GGGAGUUCUACAGUCCGACGAUCUUCCCCGCGUGCCAGCCUUGGUCAUGCAUAGCAGCACCUCUCGCAGUCUCUUCCCGCCCUAGAAGAGGCAACAUCCUUCCCUCCUACUCCGUGGUCACGUCUUGCUGCCCUCCCCUGCCGCAACAGAGGAUUGAGCAUCA
B5: chr8:143915815:143915916:-|3pUTR|ENSG00000178209|msi1|FALSE|unique (ssRNA)
RNA: GGGAGUUCUACAGUCCGACGAUCGCCAGGUGCCUUGGAGGGUCCCAAGCUGGGCCCCAGCCCACCCUCCUGUCUUCCCAGGGUAGCCCGCCUGCCAGUCCUAGCUGCACAGGGCAGCUGGGCCCAACCCUGUCUGUAGAGGGCCAACAGAGGAUUGAGCAUCA
B6: chr1:17067933:17068034:-|3pUTR|ENSG00000117115|msi1|total|mutant (ssRNA)
RNA: GGGAGUUCUACAGUCCGACGAUCACAUAAGGACCCUGGCCUACCCUCCAGCCCAACAGCCAGUUCUGGGUCAGCUGCCAACUCCGGGGUGGUUUGAUUAUCCCAUUGAAAUUCACCAGUGCCUUUGCCAAAGACCCUCUCAUUCAACAGAGGAUUGAGCAUCA
B7: chr22:31279490:31279591:+|3pUTR|ENSG00000182541|msi1|FALSE|unique (ssRNA)
RNA: GGGAGUUCUACAGUCCGACGAUCAGCAGCUUGGGCUGGGAAGAGGUGGUGGCAGAGUCUCAAAGCUGAGAUGCUGAGAGAGAUAGCUCCCUGAGCUGGGCCAUCUGACUUCUACCUCCCAUGUUUGCUCUCCCAACUCAUUAGCAACAGAGGAUUGAGCAUCA
B8: chr1:193029531:193029688:-|CDS|ENSG00000116750|unk|total|mutant (ssRNA)
RNA: GGGAGUUCUACAGUCCGACGAUCUUGAUAUCUUCACUUUUAUAUUUUACCGGUAAUUAAUAAUGCUUGUGCUACUCAAGCCACCGUGAGUGUGUUACUGAACUGUACCCACCAGGAUGUCCAUUCCGGCGAGACAUUAUCAGACAACAGAGGAUUGAGCAUCA
B9: ENSG00000099250:stop:overlap|stop_codon|ENSG00000099250|stop_codon|NA|stop_codon (ssRNA)
RNA: GGGAGUUCUACAGUCCGACGAUCCAAUUCACGGAGAAAUGUGGUCAUCUGGAAAAGGAGUCUGCUCCCUGGAUGCGAAUCUGUAGCCUGGAUUCUGGAAGGCGAUGCUGAUUUAGGAGGUGGAGUGAAUGGAGAAUUGAAAAGCAACAGAGGAUUGAGCAUCA
B10: chr12:10081268:10081413:-|three_prime_utr|ENSG00000150048|control|control|control (ssRNA)
RNA: GGGAGUUCUACAGUCCGACGAUCUCAGUACUACCAGCUCUCCAAUACUGGUCAAGACACCAUUUCUCAAAUGGAAGAAAGAUUAGGAAAUACGUCCCAAGAGUUGCAAUCUCUUCAAGUCCAGAAUAUAAAGCUUGCAGGAAGCAACAGAGGAUUGAGCAUCA
B11: chr15:63774837:63774950:-|CDS|ENSG00000103657|unk|total|mutant (ssRNA)
RNA: GGGAGUUCUACAGUCCGACGAUCGUAACAACAUUUCUUAAAGGAGUCACUAUUCCUAAUUCUGGGGCAGACACUUCCGGUCGCCGAUCCGCUUCUGAGUUGCUGCUUGGUUUGGCAGCUCAACGAGGCUCAUUGCGAUAUCUUCAACAGAGGAUUGAGCAUCA
B12: ENSG00000086827:stop:overlap|stop_codon|ENSG00000086827|stop_codon|NA|stop_codon (ssRNA)
RNA: GGGAGUUCUACAGUCCGACGAUCUAAUUCGUGCCUUGUUUCAGAACACAGAAAGAAGAGCAGCUGCCCUUGCUAAAAUUAAAUAGCUCCAUCUUCUUAAGAAAGCUAUGUCUUGAAUAUGUGGAUUCUUCCCUUGGCAUAAUUCAACAGAGGAUUGAGCAUCA
B13: chr10:27397735:27399240:-|CDS|ENSG00000182077|control|control|control (ssRNA)
RNA: GGGAGUUCUACAGUCCGACGAUCUCUUCUAGGCUACCCAGUGUUACAAAGUGCAAUUUCAACAAUAAUAGGGGUGUGUGUUUUAGCUGCAGCGAAAGCAUACAUCUUCAGAACAUUUUUUAAGAUUAUGUUUCUUGUUAUGAUCAACAGAGGAUUGAGCAUCA
B14: ENSG00000124766:be:win_3751|3pUTR|ENSG00000124766|bound_else_gene|NA|bound_elsewhere_windowed (ssRNA)
RNA: GGGAGUUCUACAGUCCGACGAUCUUGUACAUUUAAGUCUGUAUUAUAAUAAGCAAAAAGAUUGUGUGUAUGUAUGUUUAAUAUAACAUGACAGGCACUAGGACGUCUGCCUUUUUAAGGCAGUUCCGUUAAGGGUUUUUGUUUCAACAGAGGAUUGAGCAUCA

The full ranking holds about 5,800 sequences; the median of “enrichment r” is about 0.68, and the highest 2% start at about 11. Only a sample is shown.

This test addresses T1, UNK ZnF1-6 (called full-length). Nature of the test: nsRBNS (natural sequence RNA bind-n-seq); RBNS binding buffer (assumed for nsRBNS): 25 mM Tris pH 7.5, 150 mM KCl, 3 mM MgCl2, 0.01% Triton X-100, 500 ug/ml BSA, 20 U/ml SUPERase-In, 4 C; UNK is unkempt and MSI1 is Musashi-1; names of the RNAs are library labels; protein concentration not given here; high values mean tight binding.
Turning to B1, the binding signal amounted to 1.28 enrichment R.
In turn, B2 displayed a binding signal of 0.697 enrichment R.
In turn, B3 showed a binding signal of 0.473 enrichment R.
Molecule B4 gave a binding signal of 0.859 enrichment R.
In turn, B5 came in with a binding signal of 1.03 enrichment R.
Regarding B6, the binding signal was 0.749 enrichment R.
For B7, the binding signal worked out at 0.852 enrichment R.
Regarding B8, the binding signal was found to be 0.805 enrichment R.
The value for B9 was 0.76 enrichment R; that for B10 was 0.413 enrichment R; that for B11 was 0.574 enrichment R.
The value for B12 was 1.49 enrichment R; that for B13 was 0.38 enrichment R.
For the molecule B14, the binding signal is 0.359 enrichment R.

Source of the values: publication PMC12136788.
